Values joined by “and” are separate entries in the source; they are usually repeats but may differ in a detail not shown here. Equal values may be shown once. About 83,000 compounds went through this panel and 20% of them were active in at least one assay; those are over-represented in the sample as a whole.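 The test compound was applied at a single concentration to cells in 96-well plates for 48 hours, and percent growth was recorded.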 Active and inactive are the calls of the source. The calls were made as follows: active = growth percent below 10; inactive = the rest.
Legend:
UACC-62 melanoma = assay: NCI-60 one-dose screen, 48 h (100 = growth as untreated, 0 = no growth, -100 = all killed); conditions: 10 µM unless noted
TK-10 renal = assay: as above; conditions: 10 µM unless noted

Compound | growth (UACC-62 melanoma) | growth (TK-10 renal)
CCCCC1C(=O)N(c2ccc(S(=O)(=O)Nc3ccccn3)cc2)N(c2ccc(O)c(C(=O)O)c2)C1=O (stereo not drawn) | 105% [100 µM] (inactive) and 96.1% [100 µM] (inactive) | 102% [100 µM] (inactive) and 94.2% [100 µM] (inactive)
COC(=O)C(=O)C(C(=O)C(=O)Nc1ccc(Cl)c(Cl)c1)c1nc2ccc(C(=O)c3ccccc3)cc2[nH]c1=O (stereo not drawn) | 43.9% [100 µM] (inactive) and 6.66% [100 µM] (active) | 89.4% [100 µM] (inactive) and 14.4% [100 µM] (inactive)
C/C(O)=C/c1nc2sc(C)c(C)c2c(=O)s1 | 19.1% [100 µM] (inactive) and 37.1% [100 µM] (inactive) | 50.2% [100 µM] (inactive) and 46.7% [100 µM] (inactive)
CC1OC23CCCCC2C(C#N)(C#N)C1(C#N)C(=N)O3 (stereo not drawn) | -14.6% [100 µM] (active) | 36.7% [100 µM] (inactive)
O=C1NC(N/N=C\c2ccccc2)=N/C1=C/c1ccccc1 | -53.2% [100 µM] (active) and -100% [100 µM] (active) | -49.7% [100 µM] (active) and -77.5% [100 µM] (active)
C=CCNC1=C2C[C@@H](C)C[C@@H](OC)[C@@H](OC(=O)CCCN)[C@H](C)/C=C(\C)[C@@H](OC(N)=O)[C@H](OC)/C=C\C=C(/C)C(=O)NC(=CC1=O)C2=O | -57.7% [100 µM] (active) and -64.4% [100 µM] (active) | -57.4% [100 µM] (active) and -99.4% [100 µM] (active)
CC1C2(C)OC(=N)C(C#N)(C(c3cccc([N+](=O)[O-])c3)O2)C1(C#N)C#N (stereo not drawn) | 100% [100 µM] (inactive) | 108% [100 µM] (inactive)
N#Cc1c(N)oc(-c2cccc([N+](=O)[O-])c2)c1C#N | -82.9% [100 µM] (active) and -75% [100 µM] (active) | -44.5% [100 µM] (active) and -69.6% [100 µM] (active)
CC(C)CCCC(C)[C@H]1CC[C@H]2[C@@H]3CC[C@H]4C[C@@H](CCC=C(c5cc(Cl)c(O)c(C(=O)O)c5)c5cc(Cl)c(O)c(C(=O)O)c5)CC[C@]4(C)[C@H]3CC[C@]12C (stereo partly drawn) (tested in a mixture with another compound) | 72.7% [50 µM] (inactive) and 21% [50 µM] (inactive) | 179% [50 µM] (inactive) and 2.06% [50 µM] (active)
COc1cc2c(c3c1c(=O)c1ccccc1n3C)C=C([N+](=O)[O-])C(C)(C)O2 | -21.5% [100 µM] (active) and -100% [100 µM] (active) | 31.2% [100 µM] (inactive) and -98.1% [100 µM] (active)
Clc1ccc(C2C3COc4ccccc4C3=NN2c2ccccc2)cc1 (stereo not drawn) | 37.4% [100 µM] (inactive) and 0.301% [100 µM] (active) | 77% [100 µM] (inactive) and 31.3% [100 µM] (inactive)
CCC(c1ccc(N(C)C)cc1)C1NC(=S)NC1=O (stereo not drawn) | 20.7% [100 µM] (inactive) and 17.1% [100 µM] (inactive) | 47.6% [100 µM] (inactive) and 37.5% [100 µM] (inactive)
COc1cc2c(cc1-c1coc3cc(O)ccc3c1=O)OCO2 | 58.8% [100 µM] (inactive) and 55% [100 µM] (inactive) | 81.2% [100 µM] (inactive) and 3.05% [100 µM] (active)
CCOc1cc2c(cc1O)/C(=N/NS(=O)(=O)c1ccc(C)cc1)C[C@@H]1[C@@H]2CC[C@]2(C)[C@@H](O)CC[C@@H]12 | -88.9% [100 µM] (active) | -22.6% [100 µM] (active)
